ADAM17 inh – ADAM17 inhibition, QFRET primary screen; P78536; recombinant ADAM17, EDANS/DABCYL FRET peptide cleavage; inhibition, % at 6.95 µM; actives 0.83% (n = 370,000);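 active means inhibition above the mean of compounds lying between control limits plus 3 SD, set per campaign, cut at about 8.5% in these data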;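 further: 0% = DMSO-only wells as the low control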
ADAM10 inh – inhibitors of human ADAM10; recombinant ADAM10, EDANS/DABCYL FRET peptide cleavage, 3 h; actives 0.62% (n = 370,000); inhibition, % at 7 µM; O14672; AID 720582;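 active means inhibition above a per-campaign cutoff equal to the mean of compounds falling between control-based bounds plus 3 SD, cut at about 20% in these data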;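 further: 0% = DMSO wells while the 100% control is not disclosed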
V-ATPase pH – alters yeast V-ATPase proton transport. S. cerevisiae, pHLuorin cytosolic pH fluorescence. response, % at 10 µM. actives 0.37% (n = 350,000); in the data active means response mostly above about 7.3%, no sharp cut-off; inactive means mostly below about 5.4%; further: actives read high
proKLK7 act – proKLK7 (human) activation, primary screen. P49862. purified proKLK7, EDANS-DABCYL substrate fluorescence; 100% is mature enzyme control, 0% vehicle. activation, % at 7 µM. actives 0.9% (n = 370,000);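 active means activation above the mean of all tested compounds plus 3 SD, computed per campaign excluding outliers beyond control limits, cut at about 13% in these data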
Target sequence (P49862 whole entry, looked up): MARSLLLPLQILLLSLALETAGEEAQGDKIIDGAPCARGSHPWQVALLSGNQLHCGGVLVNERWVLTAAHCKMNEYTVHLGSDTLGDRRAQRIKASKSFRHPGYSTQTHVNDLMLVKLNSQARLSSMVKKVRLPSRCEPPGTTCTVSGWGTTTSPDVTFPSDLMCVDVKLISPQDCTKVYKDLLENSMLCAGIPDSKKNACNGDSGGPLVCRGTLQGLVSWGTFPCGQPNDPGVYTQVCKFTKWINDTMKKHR
ADAM10 confirm – confirmation of inhibitors of human ADAM10; actives 1% (n = 2,100); ADAM10 QFRET peptide cleavage, EDANS fluorescence; shares compounds with ADAM10 inh; inhibition, % at 6.95 µM;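 active means inhibition above about 20% chosen separately for each screening run, limit read from the data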;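 further: 0% = DMSO wells and 100% = marimastat wells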
ADAM17 ctr – inhibits human ADAM17 in ADAM10 exosite counter-screen | ADAM17 QFRET peptide cleavage, EDANS fluorescence | inhibition, % at 6.95 µM | AID 743214 | shares compounds with ADAM10 inh | actives 0.5% (n = 2,100);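 active means mean triplicate inhibition above the solvent-only control wells' mean plus 3 SD, cut at about 12% in these data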;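 further: 0% = DMSO wells and 100% = marimastat wells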
The depositor's hits bear a star; nt = no result given. The list is not random: actives were taken first. Their share in the collection is about 2.3%.

SMILES	ADAM17 inh	ADAM10 inh	V-ATPase pH	proKLK7 act	ADAM10 confirm	ADAM17 ctr
CSc1ccc(OC2CCCCC2NS(=O)(=O)c2ccc(Cl)cc2)cc1 (stereo not given)	6.8	28.2*	1.0	-0.3	9.5	2.6
C[C@H]1COc2cccc(F)c2S(=O)(=O)N1C	-5.9	-2.9	nt	-0.7	nt	nt
CCCCNC(=O)C[C@H]1C[C@@]2(C(=O)OC)C(=C[C@H](C3CCCC3)O[C@@H]2C)N(Cc2cccc3ccccc23)C1=O	6.5	24.2*	nt	0.6	6.5	2.3
CCCC1CC(C)(c2csc(Nc3ccc(OCC)cc3)n2)OC1=O (stereo not given)	4.7	21.1*	-1.7	0.0	8.3	2.0
CCOC(=O)c1c(NC(=O)CSc2n[nH]c(-c3ccco3)n2)sc(C)c1C	3.5	22.4*	1.4	0.2	0.4	0.4
Cc1cccc(NC(=O)c2nc[nH]c2C(=O)N(C)CCO)c1	-0.1	-4.7	nt	0.0	nt	nt
O=S(=O)(NC1CCCCC1NS(=O)(=O)c1ccc(F)cc1)c1ccc(F)cc1 (stereo not given)	1.7	19.9*	2.7	-0.2	0.8	0.8
COc1ccc(Cn2nnnc2C(c2cccs2)N2CCN(c3ccccc3)CC2)cc1 (stereo not given)	-0.1	0.0	-9.0	-0.3	nt	nt
Cc1cc(N2CCN(C(=O)OC(C)(C)C)C[C@H]2C)ccc1N1CCS(=O)(=O)CC1	-2.6	-7.2	nt	0.2	nt	nt
O=C(c1cc(-c2ccccc2)n[nH]1)N1CCc2c([nH]c3ccccc23)C1c1ccccn1 (stereo not given)	5.2	27.1*	4.5	0.7	6.1	3.0
C=CCN1[C@H](C)[C@H](c2ccccc2)Oc2cc(Br)ccc2S1(=O)=O	2.5	-9.9	nt	0.0	nt	nt
O=C(N/N=C/c1c(Nc2cccc(C(F)(F)F)c2)nc2ccccn2c1=O)c1ccccc1[N+](=O)[O-]	1.0	31.6*	-0.8	0.7	-0.2	-0.1
Cc1ccc(Cn2cc(CN3[C@H](C)COc4cc(Br)ccc4S3(=O)=O)nn2)cc1	-2.4	5.0	nt	0.3	nt	nt
COc1ccc(N2CCN(C(=O)CN(c3ccc(OC)cc3)S(=O)(=O)c3ccccc3)CC2)cc1	1.3	20.6*	4.8	-0.2	3.4	-0.5
O=C(Nc1ccc(-c2cn3ccccc3n2)cc1)c1cccs1	-21.8	-62.5	0.4	4.1	nt	nt
CN(C(=O)c1cccc(NC(=O)Cc2ccc(NC(=O)C3CCN(S(=O)(=O)c4cccc([N+](=O)[O-])c4)CC3)cc2)c1)C1CCCC1	4.2	5.5	1.2	-0.4	nt	nt
COc1ccc(NC(=O)N(C)[C@H]2C[C@H]3c4[nH]c5ccc(-c6ccc(OC)cc6)cc5c4CCN3C(=O)[C@H]2[C@H](C)O)cc1	-125.6	-335.2	-1.6	2.3	nt	nt
Cc1ccc(NC(=O)CNc2ccc(Cl)c(Cl)c2)cc1S(=O)(=O)N(C)C	7.7	23.2*	0.5	1.0	5.0	1.5
O=C(Oc1cccc(NC(=O)c2ccco2)c1)c1ccc(Br)c(S(=O)(=O)N2CCCCC2)c1	12.6*	27.8*	nt	0.7	3.3	1.2
COC(=O)[C@H]1C[C@@]2(n3ccc4ccccc43)c3ccccc3N(S(=O)(=O)c3ccccc3)[C@H]2N1	5.3	10.1	nt	0.6	nt	nt
CCc1cccc2c(C(=O)CN3C(=O)NC4(CCc5ccccc54)C3=O)c[nH]c12 (stereo not given)	1.7	6.0	2.0	0.3	nt	nt
COc1cc(S(=O)(=O)N2CCOCC2)ccc1NC(=O)COC(=O)CC12CC3CC(CC(C3)C1)C2	7.6	29.4*	2.4	0.5	2.3	1.3
O=C(NNC(=O)c1cc(-c2ccccc2)nc2ccccc12)c1csc(N2CCOCC2)n1	-2.2	-3.4	2.6	0.0	nt	nt
CC(C)COc1ccc(CNC(=S)Nc2ccccc2)cc1Cl	4.7	21.2*	-1.6	0.5	10.3	1.5
N#C/C(=C\c1ccncc1)C(=O)Nc1ccc(C(=O)O)cc1	6.6	7.2	-4.6	-0.3	nt	nt
SMILES	ADAM17 inh	ADAM10 inh	V-ATPase pH	proKLK7 act	ADAM10 confirm	ADAM17 ctr
COC(=O)[C@]12C[C@H](CC(=O)NCCC(C)C)C(=O)N(Cc3ccc(Cl)cc3Cl)C1=C[C@H](C1CCCC1)O[C@@H]2C	5.2	4.4	nt	-0.2	nt	nt
CCOC(=O)c1cc(-c2ccccc2C)n(CC2CC(c3ccc(OC)cc3)=NO2)n1 (stereo not given)	7.8	22.8*	-3.8	0.4	0.9	0.1
COC(=O)c1ccc2nc(C3CCCCC3)c(Cc3ccccc3OC)n2c1	-1.4	-5.8	nt	-0.8	nt	nt
Cc1nn(C)cc1/C=N/NC(=S)Nc1ccc(Cl)cc1Cl	2.9	9.7	-0.7	0.0	nt	nt
O=C1[C@H]2[C@@H](c3ccc(F)cc3)N3C(=O)N(c4ccccc4)C(=O)[C@@]3(Cc3ccccc3)[C@H]2C(=O)N1C1CCCCC1	7.4	24.0*	-5.2	0.2	0.6	0.6
C[C@H]1O[C@@H](n2c3ccc(Cl)cc3c3ccc4c5cc(Cl)ccc5[nH]c4c32)[C@H](O)[C@H](O)[C@H]1O	-31.7	-91.9	nt	1.9	nt	nt
COc1ccc(-c2nc(CCNS(=O)(=O)c3ccc4c(c3)OCCO4)cs2)cc1	-13.1	-44.2	1.9	0.4	nt	nt
Cc1ccc(NS(=O)(=O)c2ccc(NC(=O)c3cccc(NC(=O)C(C)C)c3)cc2)cc1	6.2	23.5*	-0.1	0.2	3.3	1.1
Cc1cc(Nc2cc(Cl)cc(Cl)c2)cc(=O)n1-c1cc(Cl)cc(Cl)c1	0.0	-0.7	nt	0.2	nt	nt
O=C1c2ccccc2C(=O)N1CCc1c(-c2[nH]c3ccccc3c2CCN2C(=O)c3ccccc3C2=O)[nH]c2ccccc12	-2.6	-14.4	2.7	-1.0	nt	nt
COc1ccccc1NC(=O)Cc1csc(NC(=S)Nc2ccccc2)n1	3.4	20.6*	0.1	-0.6	6.4	1.8
Cc1ccc(CSc2nnc(CNc3ccc(F)cc3)o2)cc1	4.9	25.9*	-2.8	0.7	1.9	0.8
Cc1ccc(C2(c3ccc(C)cc3)CC2C(=O)Nc2ccc([N+](=O)[O-])cc2O)cc1 (stereo not given)	19.3*	41.5*	0.2	-0.2	11.4	3.5
CCOC(=O)C1CCN(C(=O)/C=C/c2ccccc2)CC1	-2.5	-7.8	0.6	0.3	nt	nt
COC(=O)c1c(NC(=O)COC(=O)CCNS(=O)(=O)c2ccccc2)sc(C)c1C	0.1	-4.3	2.4	0.0	nt	nt
O=C(NCc1ccc(F)cc1)c1cnc(-c2ccccn2)nc1C(F)(F)F	-4.6	66.1*	-2.0	-0.3	1.8	0.1
O=C(NCc1ccc2c(c1)OCO2)c1ccc(Cl)c(S(=O)(=O)NCc2ccccc2)c1	0.2	1.1	-1.9	0.5	nt	nt
O=C(Nc1ccc(Oc2ccc3ccccc3c2)cc1)c1ccco1	1.9	22.6*	-0.2	0.0	9.2	2.9
Cc1ccc(C(=O)Nc2ccccc2Oc2ccccc2)cc1[N+](=O)[O-]	5.5	21.8*	-1.7	0.7	3.7	0.2
O=C1c2ccccc2C(=O)N1CCc1c(-c2ccccc2)[nH]c2ccccc12	5.5	20.0*	2.9	-0.3	6.6	1.9
